Our source for the outcome and AC50 values is PubChem BioAssay (EPA / NIEHS).

Calls of active or inactive are those of the source. The calls were made as follows: active = hit-call score of the fitted dose curve at least 0.9, where 1 is the maximum; inactive = score below 0.9.

A short description of the first test: ATG_GRE_CIS: Attagene CIS-FACTORIAL HepG2 Assay for human Glucocorticoid Response Elements (GRE) (AID 2282947). As to conditions: HepG2 GRE cis-reporter, Attagene multiplex mRNA; actives raise or lower the signal. In short, it runs like this:
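Following 24 h chemical exposure of transiently transfected HepG2 cells, total RNA was reverse-transcribed and reporter cDNA amplified, fluorescently labelled and sized by capillary electrophoresis. Signal gain or loss was fitted relative to DMSO vehicle.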
With `C=CCOC(=O)CCCCCC`, the call was inactive.

In the case of `Nc1ccn([C@H]2CS[C@@H](CO)O2)c(=O)n1`, the call was inactive.

For the molecule `CCCCC1CCC(O)CC1` (stereo unspecified), the molecule was called inactive.

As to `COc1cccc(OC)c1O`, the call was inactive.

As to `Cc1c(OCC(F)(F)F)ccnc1CS(=O)c1nc2ccccc2[nH]1` (stereo unspecified), the outcome was inactive.

Take `CCC1(c2ccccc2)C(=O)NCNC1=O`: the result was inactive.

Take `CSCCC=O`: the molecule was classed as inactive.

As for `C=C1CC[C@H](O)C/C1=C/C=C1\CCC[C@]2(C)[C@@H]([C@H](C)/C=C/[C@H](C)C(C)C)CC[C@@H]12`, the molecule was called inactive.

With `CC(=O)Nc1ccc(C(=O)CCl)cc1`, the molecule was classed as inactive.

Take `CCCC(C)=O`: the outcome was inactive.

As to `CS(=O)(=O)c1ccc(C2=C(c3ccccc3)C(=O)OC2)cc1`, the molecule was called inactive.

Regarding `CCCCCCOCCOCCO`, the molecule was classed as inactive.

As for `O=C(O)COCC(=O)O`, the molecule was called inactive.

With `CC[N+](C)(CC)CC`, the result was inactive.

For the molecule `CCCCCCCCCCCCCCN(CCO)CCO`, the molecule was called inactive.

For the molecule `CCCN(CCC)S(=O)(=O)c1ccc(C(=O)O)cc1`, the molecule was called inactive.

For `C[C@H](CCC(=O)NCC(=O)O)[C@H]1CC[C@H]2[C@@H]3[C@H](O)C[C@@H]4C[C@H](O)CC[C@]4(C)[C@H]3C[C@H](O)[C@]12C`, the outcome was inactive.

Regarding `CC(Oc1cc(Cl)ccc1Cl)C(=O)O` (stereo unspecified), the call was inactive.

Consider `C=C(C)C1CC=C(C)C(=O)C1` (stereo unspecified), for which the outcome was inactive.

A short description of another test: ATG_ISRE_CIS: Attagene CIS-FACTORIAL HepG2 Assay for human Interferon Regulatory Factor 1 (IRF1) binding to an Interferon-Stimulated Response Element (ISRE) (AID 2282948). Particulars: HepG2 ISRE cis-reporter (Attagene), mRNA transcription readout; actives raise or lower the signal. In short, it runs like this: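 Quantitation relies on labelled RT-PCR fragments separated by capillary electrophoresis. Human HepG2 cells bearing cis-promoter reporter constructs were treated 24 h; DMSO served as baseline for bidirectional fitting.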
As for `O=C(c1ccccc1)C(O)c1ccccc1` (stereo unspecified), the call was inactive.

As for `Cc1ccc2c(c1)C(=O)OC2=O`, the call was inactive.

Take `CCCCCCCCc1ccc(S(=O)(=O)O)cc1`: the molecule was called inactive.

Take `CCCCCCC(CO)CCCC` (stereo unspecified): the outcome was inactive.

For `Nc1ccc2cc(S(=O)(=O)O)cc(O)c2c1N=Nc1ccccc1C(F)(F)F`, the call was inactive.

For `CCCOCCO`, the result was inactive.

As to `COCCc1ccc(OCC(O)CNC(C)C)cc1` (stereo unspecified), the call was inactive.

`FC(F)(F)COCC(F)(F)F`: the molecule was called inactive.

With `O=C(Nc1ccc([N+](=O)[O-])cc1)Nc1ccc([N+](=O)[O-])cc1` (tested in a mixture with another compound), the call was inactive.

Consider `COc1cc(Cl)c(OC)cc1N`, for which the outcome was inactive.

Turning to `CCCCCC(C=O)=Cc1ccccc1`, the AC50 is 160 µM (active).

For the molecule `CSc1c(Cl)c(Cl)c(Cl)c(Cl)c1Cl`, the AC50 is 27.9 µM (active).

Turning to `CCCC1O[C@@H]2C[C@H]3[C@@H]4CCC5=CC(=O)C=C[C@]5(C)[C@H]4[C@@H](O)C[C@]3(C)[C@]2(C(=O)CO)O1` (stereo partly specified), the AC50 was 137 µM (active).

For the molecule `C=C(CC(=O)O)C(=O)O`, the outcome was inactive.

Consider `O=C(O)CNc1ccccc1`, for which the call was inactive.

For the molecule `C[C@H]1O[C@@H](O[C@H]2[C@@H](O)C[C@H](O[C@H]3[C@@H](O)C[C@H](O[C@H]4CC[C@@]5(C)[C@H](CC[C@@H]6[C@@H]5C[C@@H](O)[C@]5(C)[C@@H](C7=CC(=O)OC7)CC[C@]65O)C4)O[C@@H]3C)O[C@@H]2C)C[C@H](O)[C@@H]1O`, the AC50 was 0.179 µM (active).

Regarding `CCc1ccc(O)cc1`, the molecule was classed as inactive.

For `CCCC[P+](CCCC)(CCCC)CCCC`, the molecule was classed as inactive.

For the molecule `NC(=S)NNC(N)=S`, the molecule was classed as inactive.

In the case of `O=C1OC[C@H](Cc2cccc(O)c2)[C@H]1Cc1cccc(O)c1`, the call was inactive.

Consider `C=CCOC(=O)CCCCCC`, for which the call was inactive.

For `Nc1ccn([C@H]2CS[C@@H](CO)O2)c(=O)n1`, the molecule was called inactive.

With `CCCCC1CCC(O)CC1` (stereo unspecified), the molecule was classed as inactive.

With `COc1cccc(OC)c1O`, the call was inactive.

Consider `Cc1c(OCC(F)(F)F)ccnc1CS(=O)c1nc2ccccc2[nH]1` (stereo unspecified), for which the molecule was called inactive.

With `CCC1(c2ccccc2)C(=O)NCNC1=O`, the outcome was inactive.

Take `CSCCC=O`: the molecule was classed as inactive.

For the molecule `C=C1CC[C@H](O)C/C1=C/C=C1\CCC[C@]2(C)[C@@H]([C@H](C)/C=C/[C@H](C)C(C)C)CC[C@@H]12`, the outcome was inactive.

As to `CC(=O)Nc1ccc(C(=O)CCl)cc1`, the AC50 is 6.86 µM (active).

With `CCCC(C)=O`, the result was inactive.

Regarding `CS(=O)(=O)c1ccc(C2=C(c3ccccc3)C(=O)OC2)cc1`, the call was inactive.

For the molecule `CCCCCCOCCOCCO`, the call was inactive.

Take `O=C(O)COCC(=O)O`: the call was inactive.

In the case of `CC[N+](C)(CC)CC`, the result was inactive.

In the case of `CCCCCCCCCCCCCCN(CCO)CCO`, the call was inactive.

With `CCCN(CCC)S(=O)(=O)c1ccc(C(=O)O)cc1`, the outcome was inactive.

As for `C[C@H](CCC(=O)NCC(=O)O)[C@H]1CC[C@H]2[C@@H]3[C@H](O)C[C@@H]4C[C@H](O)CC[C@]4(C)[C@H]3C[C@H](O)[C@]12C`, the result was inactive.

Turning to `CC(Oc1cc(Cl)ccc1Cl)C(=O)O` (stereo unspecified), the outcome was inactive.

For `C=C(C)C1CC=C(C)C(=O)C1` (stereo unspecified), the outcome was inactive.

A short description of the next test: ATG_M_32_CIS: Attagene CIS-FACTORIAL HepG2 Assay for M32 Transcription Factor (Internal Marker) (AID 2282949).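 Also: background control marker of the multiplexed CIS panel rather than a real target.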 Particulars: HepG2 Attagene cis-factorial M32 reporter, mRNA; actives raise or lower the signal. A digest of the protocol: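 Fluorescent capillary electrophoresis peaks of HpaI-digested, FAM-labelled RT-PCR reporter products give the signal. Source: transiently transfected human liver HepG2 cells, 24 h after chemical dosing; bidirectional fitting against DMSO.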
On to `Cc1ccc2c(c1)C(=O)OC2=O`, for which the result was inactive.

As for `CCCCCCCCc1ccc(S(=O)(=O)O)cc1`, the AC50 was 99.5 µM (active).

For the molecule `Nc1ccc2cc(S(=O)(=O)O)cc(O)c2c1N=Nc1ccccc1C(F)(F)F`, the result was inactive.

Consider `CCCOCCO`, for which the result was inactive.

Turning to `COCCc1ccc(OCC(O)CNC(C)C)cc1` (stereo unspecified), the result was inactive.

As to `FC(F)(F)COCC(F)(F)F`, the outcome was inactive.

Regarding `O=C(Nc1ccc([N+](=O)[O-])cc1)Nc1ccc([N+](=O)[O-])cc1` (tested in a mixture with another compound), the molecule was called inactive.

Take `COc1cc(Cl)c(OC)cc1N`: the molecule was classed as inactive.

Take `CSc1c(Cl)c(Cl)c(Cl)c(Cl)c1Cl`: the outcome was inactive.

Take `CCCC1O[C@@H]2C[C@H]3[C@@H]4CCC5=CC(=O)C=C[C@]5(C)[C@H]4[C@@H](O)C[C@]3(C)[C@]2(C(=O)CO)O1` (stereo partly specified): the molecule was called inactive.

Consider `C=C(CC(=O)O)C(=O)O`, for which the result was inactive.

Regarding `O=C(O)CNc1ccccc1`, the AC50 is 165 µM (active).

For `C[C@H]1O[C@@H](O[C@H]2[C@@H](O)C[C@H](O[C@H]3[C@@H](O)C[C@H](O[C@H]4CC[C@@]5(C)[C@H](CC[C@@H]6[C@@H]5C[C@@H](O)[C@]5(C)[C@@H](C7=CC(=O)OC7)CC[C@]65O)C4)O[C@@H]3C)O[C@@H]2C)C[C@H](O)[C@@H]1O`, the outcome was inactive.

As to `CCc1ccc(O)cc1`, the molecule was classed as inactive.

Turning to `CCCC[P+](CCCC)(CCCC)CCCC`, the call was inactive.

Consider `NC(=S)NNC(N)=S`, for which the outcome was inactive.

Regarding `C=CCOC(=O)CCCCCC`, the molecule was classed as inactive.

In the case of `Nc1ccn([C@H]2CS[C@@H](CO)O2)c(=O)n1`, the molecule was called inactive.

For `COc1cccc(OC)c1O`, the call was inactive.

Regarding `Cc1c(OCC(F)(F)F)ccnc1CS(=O)c1nc2ccccc2[nH]1` (stereo unspecified), the molecule was classed as inactive.

On to `CCC1(c2ccccc2)C(=O)NCNC1=O`, for which the outcome was inactive.

For `CSCCC=O`, the molecule was called inactive.

As to `C=C1CC[C@H](O)C/C1=C/C=C1\CCC[C@]2(C)[C@@H]([C@H](C)/C=C/[C@H](C)C(C)C)CC[C@@H]12`, the result was inactive.

Consider `CC(=O)Nc1ccc(C(=O)CCl)cc1`, for which the outcome was inactive.

With `CCCC(C)=O`, the outcome was inactive.

Regarding `CS(=O)(=O)c1ccc(C2=C(c3ccccc3)C(=O)OC2)cc1`, the call was inactive.

Take `CCCCCCOCCOCCO`: the call was inactive.

As to `O=C(O)COCC(=O)O`, the call was inactive.

Consider `CC[N+](C)(CC)CC`, for which the result was inactive.

In the case of `CCCN(CCC)S(=O)(=O)c1ccc(C(=O)O)cc1`, the result was inactive.

Consider `C[C@H](CCC(=O)NCC(=O)O)[C@H]1CC[C@H]2[C@@H]3[C@H](O)C[C@@H]4C[C@H](O)CC[C@]4(C)[C@H]3C[C@H](O)[C@]12C`, for which the molecule was classed as inactive.

With `CC(Oc1cc(Cl)ccc1Cl)C(=O)O` (stereo unspecified), the call was inactive.

As to `C=C(C)C1CC=C(C)C(=O)C1` (stereo unspecified), the molecule was classed as inactive.
